Sampled rows, rich in hits. Any-hit rate of the full collection: about 2.2%.
Hsp70 act: switches on Hsp70 transcription. HeLa Hsp70 promoter luciferase reporter, luminescence; scaled: vehicle 0, proteasome-inhibitor control 100%. 0.04% of 200,000 active. activation, % at 10 µM;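 active = activation above the mean across all tested compounds plus 3 SD, cutoff set per campaign, cut at about 5.5% in these data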;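 note: 100% = MG132 at 30 µM as the positive control and 0% = DMSO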
SMARCA2 activ: activators of SMARCA2 function; MG213 cells, MMTV-luciferase reporter, dexamethasone, overnight; activation, % at 9.1 µM; 1% of 370,000 active; in the data active = activation above about 7.8%;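 note: 0% = vehicle wells and 100% = reference activator wells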
GalR3 antagonist: blocks the human galanin receptor 3; O60755; inhibition, % at 3 µM; HEK293 GalR3-CNG cAMP membrane potential fluorescence; galR3 body fused to GalR1 C-terminus; AID 651719; 0.44% of 360,000 active;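 active = inhibition above the screen-wide average plus 3 SD, cut at about 13% in these data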;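 note: forskolin and galanin both at EC90 stimulate the cells; cAMP rise reported by CNG channel membrane potential dye signal; 0% = forskolin plus galanin with DMSO and 100% = forskolin alone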
Target sequence (O60755 1-299 limits assumed): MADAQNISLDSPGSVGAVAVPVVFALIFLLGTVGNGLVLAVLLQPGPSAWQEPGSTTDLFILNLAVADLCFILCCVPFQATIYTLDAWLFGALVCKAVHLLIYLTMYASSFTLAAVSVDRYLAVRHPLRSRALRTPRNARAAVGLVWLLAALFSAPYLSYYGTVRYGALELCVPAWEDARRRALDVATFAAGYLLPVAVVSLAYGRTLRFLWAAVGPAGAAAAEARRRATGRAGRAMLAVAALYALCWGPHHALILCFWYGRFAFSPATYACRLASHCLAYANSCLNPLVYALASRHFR
HIF act: HIF pathway transcriptional activation | AID 1910 | activation, % at 7.5 µM (by protocol) | 0.32% of 300,000 active | U2OS HRE-luciferase reporter, luminescence; normalized: DMSO 0%, desferrioxamine 100%;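 active = mean activation of at least 10% of the iron chelator positive control signal, with at least half of replicates also reaching 10%; inconclusive = mean and replicate majority disagree about reaching 10%; inactive = mean and most replicates under 10%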
FXN GAA850 act: frataxin GAA850 promoter activation. HEK293 lucGAA850 FXN promoter luciferase reporter, 24 h; percent of 10 µM SAHA response. 0.56% of 360,000 active. activation, % at 6 µM;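 active = activation above the average of all compounds screened plus 3 SD, cutoff fixed separately per campaign, cut at about 7.5% in these data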;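 note: 0% = DMSO wells and 100% = 10 µM SAHA wells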
GalR3 antag conf: GalR3 (human) antagonism, confirmation; shares compounds with GalR3 antagonist; HEK293 GalR3 CNG cAMP biosensor, membrane potential fluorescence; galR3 fused to GalR1 carboxy tail; challenged with forskolin and galanin at EC90; inhibition, % at 3 µM; 59% of 1,600 active;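 active = inhibition above the primary screen's cutoff, the mean inhibition of all screened compounds plus 3 SD, cut at about 13% in these data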;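 note: 0% = forskolin plus galanin and 100% = forskolin alone with DMSO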
CNG parental: counter-screen for GalR3 antagonists: nonspecific agonists in parental HEK-CNG cells; shares compounds with GalR3 antagonist; HEK293-CNG parental cells, cAMP membrane potential fluorescence; normalised: DMSO wells 0%, forskolin wells 100%; activation, % at 3 µM; 10% of 1,600 active; AID 652268; in the data active = activation above about 1.3%
Active calls of the source: *; ? = inconclusive; . = not tested or not shown.

SMILES | Hsp70 act | SMARCA2 activ | GalR3 antagonist | HIF act | FXN GAA850 act | GalR3 antag conf | CNG parental
Cc1ccc(S(=O)(=O)NCc2ccncc2)cc1 | 0 | -2 | 22* | 0 | -4 | 74* | 0
CN(C)c1ccc(/C=N\NC(=O)c2cccc(S(=O)(=O)N(C)C)c2)cc1 | . | -4 | . | . | . | . | .
O=C(NCCc1ccccc1)c1nc2c(nnn2Cc2ccccc2Cl)c(=O)[nH]1 | 0 | -2 | -9 | -1 | 1 | . | .
COC(=O)C1CN(Cc2cn(Cc3ccc(F)cc3)nn2)CCS(=O)(=O)N1Cc1ccccc1 (stereo not given) | . | -3 | . | . | . | . | .
O=C(COC(=O)c1cccnc1)Nc1ccc2c(c1)OCO2 | 0 | -3 | 14* | 0 | 0 | -1 | 0
CCCOC(=O)CCCC[C@H]1SC[C@@H](NC(=O)OC)[C@H]1NC(=O)OC | -1 | -3 | 14* | 0 | 1 | 5 | 0
COCCCNC(=O)C[C@H]1C[C@@]2(C(=O)OC)C(=C[C@H](COCc3ccccc3)O[C@@H]2C)N(Cc2ccc3c(c2)OCO3)C1=O | . | 1 | -7 | . | . | . | .
COc1cc(-c2nnc(-c3ccccc3)o2)cc(OC)c1OC | 1 | -5 | -3 | 1 | 1 | . | .
CC1(C)C2CC=C(/C=N/NC(=S)Nc3cccnc3)C1C2 (stereo not given) | 0 | -1 | -4 | 1 | 0 | . | .
COc1ccc(N2C(=O)CC(N(CCc3ccc(S(N)(=O)=O)cc3)C(=S)Nc3ccccc3)C2=O)cc1 (stereo not given) | . | -4 | -6 | -1 | 0 | . | .
O=C(N/N=C/c1cc(Br)ccc1O)C(=O)Nc1ccccc1OC(F)(F)C(F)F | 0 | -3 | 15* | 12* | -7 | 57* | -2
Cc1ccc(NS(=O)(=O)c2cccc(C(=O)NC3CCN(Cc4ccccc4)CC3)c2)cc1 | . | -5 | -7 | . | -2 | . | .
COc1cccc(CN(C)C(=O)c2ccc(OCC(=O)Nc3cccc(C(F)(F)F)c3)c(OC)c2)c1 | . | -4 | 90* | 1 | -8 | 94* | -1
Cc1ccc(NS(=O)(=O)c2ccc(C(=O)NC3CCN(Cc4ccccc4)CC3)cc2)cc1 | . | -6 | 90* | . | -2 | 103* | 1
COC(OC)c1ccnc(-c2ccc(OC(=O)c3cccs3)cc2)n1 | 0 | -2 | 17* | 2 | 0 | 5 | 0
COc1cccc(-c2ccc(-c3noc(-c4cccs4)n3)c(OC)n2)c1 | 0 | 1 | 15* | 0 | 0 | 13* | 1
COc1ccc(NC(=O)C(c2ccc(C)cc2)N(C)C(=O)c2ccc(=O)[nH]c2)cc1 (stereo not given) | -1 | 6 | 13* | 0 | 1 | 8 | 0
COc1ccc(C(=O)NCC(=O)N2CCN(c3ccccc3)CC2)cc1 | . | -1 | 9 | 0 | 0 | . | .
O=C(c1ccc(F)cc1Cl)N1CCCC(c2nc(-c3cccs3)no2)C1 (stereo not given) | . | -2 | . | . | . | . | .
COc1ccc(C(=O)NCC2CCN(C(=O)C(=O)c3cc4ccccc4o3)CC2)cc1 | . | -4 | -6 | . | . | . | .
CC(C)(CNC(=O)/C=C/c1ccc(F)cc1)CNC(=O)/C=C/c1ccc(F)cc1 | 0 | 1 | 31* | 1 | 0 | 15* | 0
COC(=O)[C@]12C[C@H](CC(=O)NCc3cccs3)C(=O)N(Cc3ccc(Cl)cc3Cl)C1=C[C@H](C(C)(C)C)O[C@@H]2C | . | -6 | . | . | . | . | .
Cc1ncoc1C(=O)NC1CCCc2c1cnn2-c1ccc(C(C)(C)C)cc1 (stereo not given) | . | -5 | 102* | 1 | -5 | 111* | 0
COC(OC)c1ccnc(-c2ccc(OC(=O)c3ccccc3)cc2)n1 | 0 | -1 | -8 | 1 | 1 | . | .
CCOc1ccccc1NC(=O)c1ccc(NC(=O)c2ccco2)cc1 | -1 | -1 | . | -1 | 3 | 6 | -1
SMILES | Hsp70 act | SMARCA2 activ | GalR3 antagonist | HIF act | FXN GAA850 act | GalR3 antag conf | CNG parental
COc1ccccc1NC(=O)Cn1cnc2sc(C(=O)Nc3cc(OC)c(OC)c(OC)c3)c(C)c2c1=O | . | -5 | -7 | 1 | -1 | . | .
CN(CC(=O)Nc1cccc(F)c1)C(=O)CCN1C(=O)C2CC=CCC2C1=O (stereo not given) | . | -3 | -4 | . | 0 | . | .
CCOC(=O)c1c(C)nc2c(C)cccn12 | 1 | -1 | -3 | 0 | 1 | . | .
CCOc1ccccc1C(=O)NN1C(=O)C2CCCCC2C1=O (stereo not given) | 0 | -5 | -1 | 0 | -1 | . | .
Cc1cc(C)cc(N(CC(=O)NC2CCC(C)CC2)S(=O)(=O)c2cccs2)c1 (stereo not given) | . | -3 | . | . | . | . | .
COc1ccc(C2CC(=O)C(c3ccc(Cl)c(Cl)c3)=CN2Cc2ccccc2)cc1 (stereo not given) | . | -6 | -7 | . | . | . | .
CCOC(=O)c1sc(N2C(=O)C(O)=C(C(=O)c3ccc(C)o3)C2c2ccc(OC)c(OC)c2)nc1C (stereo not given) | . | 2 | 34* | 1 | 2 | 15* | 0
COc1cccc(OC)c1C(=O)Nc1cc(C)nn1-c1nc2ccccc2[nH]1 | 0 | -3 | -9 | 1 | -8 | . | .
Cc1ccc(/C=C/C(=O)O)cc1S(=O)(=O)N1CCc2ccccc2C1 | 0 | -4 | 15* | 0 | 2 | -1 | 0
CC(C)c1ccc(OCCCN2CCC(C(O)(c3ccccc3)c3ccccc3)CC2)cc1 | . | -5 | -7 | . | . | . | .

Screening results from PubChem.
